Assay results as given in ChEMBL document CHEMBL3988442, “University of Dundee, Small-Polar-MMV Screening Library” (2021).
For some assays here: Entries with a potency or affinity are not part of this list.

Assays:
Parameters in all cases: scale not given: direction of the effect not stated beside the values
[1] = biological target: Protein translocase subunit SecA (Escherichia coli (strain K12)) (UniProt P10408); assay: Assay to Identify E. coli SecA ATPase Inhibitors; assay type: functional; details: 30 µM
Chain of Protein translocase subunit SecA (Escherichia coli (strain K12)) (P10408 whole entry): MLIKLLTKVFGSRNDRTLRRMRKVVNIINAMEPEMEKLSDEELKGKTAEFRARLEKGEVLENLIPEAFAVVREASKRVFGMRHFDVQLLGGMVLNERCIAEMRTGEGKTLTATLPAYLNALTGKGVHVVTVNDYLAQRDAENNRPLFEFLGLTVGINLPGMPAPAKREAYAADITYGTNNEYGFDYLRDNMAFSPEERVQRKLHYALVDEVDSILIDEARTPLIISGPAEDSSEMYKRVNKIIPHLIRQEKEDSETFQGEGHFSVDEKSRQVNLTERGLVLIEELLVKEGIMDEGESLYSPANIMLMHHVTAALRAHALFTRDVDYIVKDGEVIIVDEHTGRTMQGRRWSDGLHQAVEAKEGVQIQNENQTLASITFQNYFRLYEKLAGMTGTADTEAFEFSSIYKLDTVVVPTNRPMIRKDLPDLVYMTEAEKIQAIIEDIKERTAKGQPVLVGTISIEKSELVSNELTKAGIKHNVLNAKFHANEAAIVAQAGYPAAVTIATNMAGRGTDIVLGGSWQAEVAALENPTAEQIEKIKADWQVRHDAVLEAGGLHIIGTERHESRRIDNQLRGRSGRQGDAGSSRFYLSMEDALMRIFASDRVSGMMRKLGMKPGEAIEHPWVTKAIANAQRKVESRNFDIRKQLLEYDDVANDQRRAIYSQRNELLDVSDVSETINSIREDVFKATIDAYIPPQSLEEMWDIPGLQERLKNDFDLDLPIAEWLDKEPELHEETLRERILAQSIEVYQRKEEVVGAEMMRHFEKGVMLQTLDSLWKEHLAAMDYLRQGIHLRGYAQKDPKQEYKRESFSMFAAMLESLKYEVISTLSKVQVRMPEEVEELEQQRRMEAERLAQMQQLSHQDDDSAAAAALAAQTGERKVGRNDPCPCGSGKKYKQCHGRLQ

[2] = biological target: T1, Ubiquitin-activating enzyme e1, putative (Leishmania donovani (strain BPK282A1)) (UniProt E9BSI1); assay: Leishmania donovani Ubiquitin Activating Enzyme (LdE1); assay type: functional; details: 30 µM
T1 sequence (whole entry): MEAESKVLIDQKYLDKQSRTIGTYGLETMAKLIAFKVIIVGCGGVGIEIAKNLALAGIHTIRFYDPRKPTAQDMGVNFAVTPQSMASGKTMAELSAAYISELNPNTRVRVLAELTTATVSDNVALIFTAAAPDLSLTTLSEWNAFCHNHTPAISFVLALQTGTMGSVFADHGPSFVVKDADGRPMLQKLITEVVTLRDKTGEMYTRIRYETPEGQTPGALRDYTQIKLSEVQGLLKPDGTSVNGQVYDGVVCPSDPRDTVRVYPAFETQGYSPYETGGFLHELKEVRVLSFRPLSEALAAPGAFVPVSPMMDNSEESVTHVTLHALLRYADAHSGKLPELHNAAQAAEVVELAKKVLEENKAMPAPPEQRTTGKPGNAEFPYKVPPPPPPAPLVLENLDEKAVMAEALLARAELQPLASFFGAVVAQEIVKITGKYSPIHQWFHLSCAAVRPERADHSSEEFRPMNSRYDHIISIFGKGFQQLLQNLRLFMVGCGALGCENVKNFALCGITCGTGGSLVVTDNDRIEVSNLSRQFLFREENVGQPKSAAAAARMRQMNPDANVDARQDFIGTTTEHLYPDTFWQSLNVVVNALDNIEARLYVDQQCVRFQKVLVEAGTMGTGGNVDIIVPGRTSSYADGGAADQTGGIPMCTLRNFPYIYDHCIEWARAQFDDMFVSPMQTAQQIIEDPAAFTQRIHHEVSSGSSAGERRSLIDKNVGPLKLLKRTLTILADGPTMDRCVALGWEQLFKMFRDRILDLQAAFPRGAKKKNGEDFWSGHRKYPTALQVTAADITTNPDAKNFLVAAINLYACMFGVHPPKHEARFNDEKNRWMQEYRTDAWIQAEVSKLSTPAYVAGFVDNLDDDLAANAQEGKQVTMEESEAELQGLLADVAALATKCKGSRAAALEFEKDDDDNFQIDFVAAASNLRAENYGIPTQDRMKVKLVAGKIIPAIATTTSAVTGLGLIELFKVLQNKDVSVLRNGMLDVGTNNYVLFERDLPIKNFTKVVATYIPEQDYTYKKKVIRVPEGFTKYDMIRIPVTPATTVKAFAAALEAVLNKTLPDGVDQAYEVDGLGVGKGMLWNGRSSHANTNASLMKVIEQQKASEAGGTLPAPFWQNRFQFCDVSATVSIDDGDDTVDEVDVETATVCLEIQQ

[3] = biological target: AMP-activated protein kinase, AMPK (Homo sapiens) (UniProt P54646+O43741+P54619+Q9UGJ0+Q9Y478+Q13131+Q9UGI9); assay: AMP-dependent Kinase enzyme assay. An in vitro enzyme assay that detects ADP turnover that is directly proportional to AMPK activity. This uses naive AMPK that is activated during the assay with MK-8722; assay type: functional; details: 30 µM
[4] = biological target: Sialic acid-binding Ig-like lectin 9 (Homo sapiens) (UniProt Q9Y336); assay: Hs-Siglec9 ALPHAscreen SOP 20170721; details: 10 µM
Chain of Sialic acid-binding Ig-like lectin 9 (Homo sapiens) (Q9Y336 whole entry): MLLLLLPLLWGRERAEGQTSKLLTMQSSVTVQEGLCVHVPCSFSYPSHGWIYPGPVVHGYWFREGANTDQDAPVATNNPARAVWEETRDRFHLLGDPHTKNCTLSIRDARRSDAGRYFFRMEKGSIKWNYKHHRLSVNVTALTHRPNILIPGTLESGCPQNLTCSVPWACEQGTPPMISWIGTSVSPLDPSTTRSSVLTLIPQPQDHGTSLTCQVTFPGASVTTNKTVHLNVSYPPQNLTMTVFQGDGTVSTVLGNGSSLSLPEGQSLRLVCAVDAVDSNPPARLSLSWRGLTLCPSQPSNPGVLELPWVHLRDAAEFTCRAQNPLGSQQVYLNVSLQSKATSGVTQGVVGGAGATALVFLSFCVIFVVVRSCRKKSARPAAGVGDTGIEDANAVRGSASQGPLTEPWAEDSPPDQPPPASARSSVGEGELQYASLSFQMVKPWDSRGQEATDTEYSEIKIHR

Trypanosoma cruzi = assay: Trypanosoma cruzi phosphomannomutase and mannose-1-phosphate guanylyltransferase assay; assay type: functional; details: 10 µM
[5] = biological target: T2, Arginase-2, mitochondrial (Homo sapiens) (UniProt P78540); assay: in vitro enzyme assay to detect the production of urea directly proportional to the activity of Arginase II; assay type: functional; details: 33.3 µM; further: in the data most compounds retested in dose-response had high values
T2 sequence (whole entry): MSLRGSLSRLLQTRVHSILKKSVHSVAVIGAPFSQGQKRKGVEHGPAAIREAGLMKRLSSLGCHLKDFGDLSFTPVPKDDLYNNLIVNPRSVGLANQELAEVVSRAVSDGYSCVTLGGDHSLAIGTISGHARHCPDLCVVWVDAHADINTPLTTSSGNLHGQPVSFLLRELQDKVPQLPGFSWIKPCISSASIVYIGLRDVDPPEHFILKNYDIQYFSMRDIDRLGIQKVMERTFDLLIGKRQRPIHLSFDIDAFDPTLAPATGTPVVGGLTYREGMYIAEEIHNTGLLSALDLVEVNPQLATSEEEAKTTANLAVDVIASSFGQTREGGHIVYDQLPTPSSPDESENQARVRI

[6] = biological target: T3, Proteasome subunit beta (Trypanosoma cruzi) (UniProt O96673); assay: Trypanosoma cruzi proteasome chymotrypsin-like activity (TcProtChymo) assay.; further: in the data most compounds retested in dose-response had high values; assay type: functional; details: 9.37 µM
T3 sequence (whole entry): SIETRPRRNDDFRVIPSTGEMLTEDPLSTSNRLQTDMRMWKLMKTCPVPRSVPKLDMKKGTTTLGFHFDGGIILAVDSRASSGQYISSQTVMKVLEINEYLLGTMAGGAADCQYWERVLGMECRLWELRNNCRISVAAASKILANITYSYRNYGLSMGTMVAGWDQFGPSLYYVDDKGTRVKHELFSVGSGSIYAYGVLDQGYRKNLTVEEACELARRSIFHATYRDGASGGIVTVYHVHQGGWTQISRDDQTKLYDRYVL

Homo sapiens = species on record: Homo sapiens; assay: To identify inhibition of the IFN signalling (Jak-Stat) pathway via expression of an eGFP reporter gene under the control of an IFN-stimulated response element (ISRE) containing MxA promoter.; assay type: functional; details: 30 µM
[7] = biological target: T4, Tyrosyl-tRNA synthetase, putative (Trypanosoma cruzi (strain CL Brener)) (UniProt Q4DSP6); assay: Trypanosoma cruzi tyrosyl tRNA synthetase (TcYRS) _High Tyrosine SOP; assay type: functional; details: 30 µM; further: in the data most compounds retested in dose-response had high values
T4 sequence (whole entry): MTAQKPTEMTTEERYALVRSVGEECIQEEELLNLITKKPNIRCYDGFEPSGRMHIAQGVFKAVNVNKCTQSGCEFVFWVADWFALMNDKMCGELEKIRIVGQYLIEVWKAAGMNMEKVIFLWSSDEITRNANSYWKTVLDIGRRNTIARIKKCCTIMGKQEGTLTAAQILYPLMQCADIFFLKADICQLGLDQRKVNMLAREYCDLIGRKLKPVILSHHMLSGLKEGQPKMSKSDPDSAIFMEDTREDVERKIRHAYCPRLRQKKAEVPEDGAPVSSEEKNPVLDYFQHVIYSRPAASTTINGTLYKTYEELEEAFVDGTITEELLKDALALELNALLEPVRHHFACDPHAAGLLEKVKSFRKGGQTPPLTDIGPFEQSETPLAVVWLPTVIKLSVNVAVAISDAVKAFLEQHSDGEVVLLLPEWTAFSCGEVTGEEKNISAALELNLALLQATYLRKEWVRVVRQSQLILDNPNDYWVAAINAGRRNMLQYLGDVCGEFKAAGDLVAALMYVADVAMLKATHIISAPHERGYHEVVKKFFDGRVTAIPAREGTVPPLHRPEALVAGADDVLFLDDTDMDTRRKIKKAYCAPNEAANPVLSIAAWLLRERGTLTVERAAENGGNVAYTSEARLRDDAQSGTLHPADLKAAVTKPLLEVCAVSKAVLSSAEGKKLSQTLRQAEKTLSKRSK

[8] = biological target: T4, Tyrosyl-tRNA synthetase, putative (Trypanosoma cruzi (strain CL Brener)); assay: Trypanosoma cruzi tyrosyl tRNA synthetase (TcYRS) SOP; assay type: functional; details: 30 µM
[9] = biological target: Chromo domain-containing protein 1 (Saccharomyces cerevisiae (strain ATCC 204508 / S288c) (Baker's yeast)) (UniProt P32657); assay: ScCHD-1 Enzyme Inhibition Assay; assay type: functional; details: 30 µM; further: in the data most compounds retested in dose-response had high values
Chain of Chromo domain-containing protein 1 (Saccharomyces cerevisiae (strain ATCC 204508 / S288c) (Baker's yeast)) (P32657 whole entry, the tested form may be a part): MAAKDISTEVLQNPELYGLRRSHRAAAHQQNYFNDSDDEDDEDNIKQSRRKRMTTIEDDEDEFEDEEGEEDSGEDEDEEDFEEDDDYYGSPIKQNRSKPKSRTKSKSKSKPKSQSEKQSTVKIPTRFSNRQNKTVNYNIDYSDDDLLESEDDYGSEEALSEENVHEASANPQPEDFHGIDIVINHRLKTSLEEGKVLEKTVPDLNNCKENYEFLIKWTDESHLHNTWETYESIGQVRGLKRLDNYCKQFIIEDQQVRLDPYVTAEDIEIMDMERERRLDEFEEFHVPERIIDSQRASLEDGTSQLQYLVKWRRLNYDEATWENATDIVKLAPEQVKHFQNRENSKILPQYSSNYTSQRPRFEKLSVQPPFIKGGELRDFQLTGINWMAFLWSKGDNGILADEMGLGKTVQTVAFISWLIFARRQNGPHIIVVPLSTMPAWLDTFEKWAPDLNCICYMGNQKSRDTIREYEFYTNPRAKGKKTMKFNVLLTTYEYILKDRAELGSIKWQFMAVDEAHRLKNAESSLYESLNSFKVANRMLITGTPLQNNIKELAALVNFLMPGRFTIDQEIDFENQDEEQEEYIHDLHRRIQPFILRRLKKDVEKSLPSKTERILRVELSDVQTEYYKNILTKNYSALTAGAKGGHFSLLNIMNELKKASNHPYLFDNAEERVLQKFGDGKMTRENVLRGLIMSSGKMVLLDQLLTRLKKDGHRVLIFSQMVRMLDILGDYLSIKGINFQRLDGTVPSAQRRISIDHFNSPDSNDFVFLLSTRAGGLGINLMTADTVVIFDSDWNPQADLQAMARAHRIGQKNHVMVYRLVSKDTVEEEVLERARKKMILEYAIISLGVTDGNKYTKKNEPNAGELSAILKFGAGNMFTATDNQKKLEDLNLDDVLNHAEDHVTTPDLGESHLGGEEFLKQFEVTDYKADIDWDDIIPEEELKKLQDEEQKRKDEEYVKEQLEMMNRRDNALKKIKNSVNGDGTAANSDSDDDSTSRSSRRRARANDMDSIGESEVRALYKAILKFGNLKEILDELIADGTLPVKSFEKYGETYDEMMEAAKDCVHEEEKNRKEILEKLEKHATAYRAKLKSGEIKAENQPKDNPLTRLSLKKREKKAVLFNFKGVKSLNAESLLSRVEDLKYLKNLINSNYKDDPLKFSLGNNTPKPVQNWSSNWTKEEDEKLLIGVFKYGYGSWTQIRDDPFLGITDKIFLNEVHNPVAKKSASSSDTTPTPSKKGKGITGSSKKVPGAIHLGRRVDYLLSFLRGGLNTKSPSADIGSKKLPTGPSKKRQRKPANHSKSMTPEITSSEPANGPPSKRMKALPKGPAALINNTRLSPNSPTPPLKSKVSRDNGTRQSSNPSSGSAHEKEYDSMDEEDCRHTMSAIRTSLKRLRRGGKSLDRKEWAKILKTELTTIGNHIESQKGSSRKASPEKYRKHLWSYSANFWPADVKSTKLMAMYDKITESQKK

Row | SMILES | Percent Effect [1] | Percent Effect [2] | Percent Effect [3] | Percent Effect [4] | Percent Effect (Trypanosoma cruzi) | Percent Effect [5] | Percent Effect [6] | Percent Effect (Homo sapiens) | Percent Effect [7] | Percent Effect [8] | Percent Effect [9]
1 | Cc1nc(CNC(=O)NCCc2ccc(N(C)C)cc2)cs1 | -4.53% | 10.8% | 6.12% | 13.5% | 1.23% | -5.61% | -1.98% | -15.3% | 9.36% | 18.5% | -10.4%
2 | Cc1ccsc1C(=O)N1C[C@@H]2CN(Cc3ccoc3)CCO[C@@H]2C1 | 1.09% | 18.9% | 1.36% | -11.6% | 5.18% | 9.87% | 12.7% | -6.4% | 6.49% | 15.4% | -1.54%
3 | Cc1nn(C)c(C)c1C1COCCN1C(=O)Cc1cccc(F)c1 (stereo not given) | -0.171% | 13.7% | -6.33% | 3.58% | -3.13% | -1.82% | 17.6% | 33.3% | 1.07% | 5% | -4.69%
4 | Cc1cc2n(n1)CC(CNCc1ccc(-n3cccn3)nc1)CN2 (stereo not given) | -1.63% | 5.26% | -8.03% | 8.37% | 13.2% | -0.766% | 7.69% | 1.93% | 11.3% | 21.9% | -9.89%
5 | CN(C)C(=O)N1Cc2nnn(C)c2C(COCC2CC2)C1 (stereo not given) | 1.21% | -21.9% | -4.36% | 0.0741% | 4.96% | 2% | 6.76% | -7.39% | 2.08% | 6.17% | -1.7%
6 | Cc1ccc(NC(=O)CNc2cccc3c2CCCC3)c(Br)c1 | -0.516% | 0% | -8.17% | 10.7% | 1.07% | 27.1% | 12.3% | -16% | 5.38% | 6.17% | -12.9%
7 | Cn1c(CN2CCCC2)nnc1C1CCCN(C(=O)C2CCOCC2)C1 (stereo not given) | -3.02% | 5.41% | -5.63% | 28.6% | 5.99% | 22.9% | 8.1% | 6.46% | 4.76% | 4.88% | -11.7%
8 | O=C([C@H]1C[C@H]2OCC[C@H]2N(CCc2ccccc2)C1)N1CCCCO1 | -4.49% | 5.41% | 7.77% | -1.67% | -0.0978% | 3.5% | 11.4% | -14.2% | 5.41% | 15.4% | 6.02%
9 | CCCOCC(=O)NS(=O)(=O)c1ccc2c(c1)OCCCO2 | -8.22% | 0% | 0.981% | -3.65% | -6.07% | 0% | -0.423% | 13.9% | -2.46% | -6.17% | 1.45%
10 | CCCN(C(=O)c1ccccn1)c1nc2c(s1)CCc1c-2cnn1C | 3.44% | 60.8% | -62.8% | 3.48% | 0.988% | 15.6% | 17.5% | 32.7% | -6.45% | -6.49% | -6.45%
